PubChem BioAssay (Tox21)
Results filed as inconclusive are left out. Active and inactive are the calls of the source. Unless noted, the call rests on the fitted dose curve; in most records, active means well fitted curve in the direction sought with a large enough effect in the repeat runs; inconclusive means weak or mixed curves; inactive means no such curve, though single readings can be large; an effect the other way counts as inactive or inconclusive.

Key:
[1] = target: Luciferin 4-monooxygenase (Photinus pyralis) (UniProt P08659); assay: qHTS assay to identify small molecule inhibitors of firefly luciferase (AID 1224835); further: nearly all actives have a fitted effect of over 25% in size; further: potency means the concentration at half of the fitted maximal effect; on activity change, negative = inhibition: series mostly up to about 120 µM
Chain of Luciferin 4-monooxygenase (Photinus pyralis) (P08659 whole entry, looked up): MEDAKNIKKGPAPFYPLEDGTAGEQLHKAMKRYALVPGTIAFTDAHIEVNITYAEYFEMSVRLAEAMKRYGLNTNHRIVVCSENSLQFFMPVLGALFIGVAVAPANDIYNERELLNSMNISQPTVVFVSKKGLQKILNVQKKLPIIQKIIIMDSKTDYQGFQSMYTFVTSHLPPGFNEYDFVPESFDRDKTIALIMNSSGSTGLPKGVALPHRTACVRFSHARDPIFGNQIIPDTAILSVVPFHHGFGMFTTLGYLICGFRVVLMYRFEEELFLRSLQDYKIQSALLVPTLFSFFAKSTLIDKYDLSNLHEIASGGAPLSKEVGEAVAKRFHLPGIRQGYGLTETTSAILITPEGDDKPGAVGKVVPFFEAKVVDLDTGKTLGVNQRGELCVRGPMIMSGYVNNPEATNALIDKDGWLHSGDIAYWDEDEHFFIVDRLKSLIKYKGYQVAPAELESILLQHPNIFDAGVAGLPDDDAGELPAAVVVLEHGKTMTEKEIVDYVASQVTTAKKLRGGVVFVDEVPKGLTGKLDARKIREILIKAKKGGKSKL
Summary of the method: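 Quantitative HTS format; KM concentrations of both substrates. Purified P. pyralis FLuc activity quantified from luminescence images.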

[2] = qHTS assay to identify small molecule agonists of the constitutive androstane receptor (CAR) signaling pathway - cell viability counter screen (AID 1224836); further: nearly all actives have a fitted effect of over 45% in size; further: potency means the concentration at half of the fitted maximal effect; on viability change, negative = cytotoxic: series mostly up to about 92 µM
Summary of the method: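 Viability read-out: CellTiter-Fluor fluorescence after 23 h compound exposure at 37 C/5% CO2 in double-stable HepG2-CYP2B6-hCAR cells, with PK11195 present at 0.75 uM final; compounds tested in 15-point titration.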

[3] = qHTS assay to identify small molecule antagonists of the constitutive androstane receptor (CAR) signaling pathway - cell viability counter screen (AID 1224837); further: nearly all actives have a fitted effect of over 45% in size; further: potency means the concentration at half of the fitted maximal effect; on activity change, negative = cytotoxicity: series mostly up to about 92 µM
Summary of the method: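 Fluorescence from CellTiter-Fluor served as the viability signal. Human hepatoma HepG2 cells stably bearing hCAR and CYP2B6-2.2kb received compound plus CITCO (50 nM final) for 23 hr.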

[4] = qHTS assay to identify small molecule antagonists of the estrogen related receptor signaling pathway with the pleiotropic PPARgamma coactivator (PGC) from Tox21 10K library - cell viability counter screen (AID 1224840; active means well fitted cell-killing curve with a large enough effect in the repeat runs, not every such curve was filed as active; further: nearly all actives have a fitted effect of over 40% in size; further: potency means the concentration at half of the fitted maximal effect)
Summary of the method: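 Compounds in DMSO, alongside positive and negative controls, were pinned onto PGC/ERR cells (2,000 per well). Exposure lasted 17.5 hours at 37 C, followed by a 30-minute CellTiter-Fluor incubation and fluorescence reading.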

[5] = target: Thyrotropin receptor (Homo sapiens) (UniProt P16473); assay: qHTS assay to identify small molecule agonists of the thyroid stimulating hormone receptor (TSHR) signaling pathway (AID 1224843; calls by dose curve; further: nearly all actives have a fitted effect of over 45% in size)
Chain of Thyrotropin receptor (Homo sapiens) (P16473 whole entry, looked up): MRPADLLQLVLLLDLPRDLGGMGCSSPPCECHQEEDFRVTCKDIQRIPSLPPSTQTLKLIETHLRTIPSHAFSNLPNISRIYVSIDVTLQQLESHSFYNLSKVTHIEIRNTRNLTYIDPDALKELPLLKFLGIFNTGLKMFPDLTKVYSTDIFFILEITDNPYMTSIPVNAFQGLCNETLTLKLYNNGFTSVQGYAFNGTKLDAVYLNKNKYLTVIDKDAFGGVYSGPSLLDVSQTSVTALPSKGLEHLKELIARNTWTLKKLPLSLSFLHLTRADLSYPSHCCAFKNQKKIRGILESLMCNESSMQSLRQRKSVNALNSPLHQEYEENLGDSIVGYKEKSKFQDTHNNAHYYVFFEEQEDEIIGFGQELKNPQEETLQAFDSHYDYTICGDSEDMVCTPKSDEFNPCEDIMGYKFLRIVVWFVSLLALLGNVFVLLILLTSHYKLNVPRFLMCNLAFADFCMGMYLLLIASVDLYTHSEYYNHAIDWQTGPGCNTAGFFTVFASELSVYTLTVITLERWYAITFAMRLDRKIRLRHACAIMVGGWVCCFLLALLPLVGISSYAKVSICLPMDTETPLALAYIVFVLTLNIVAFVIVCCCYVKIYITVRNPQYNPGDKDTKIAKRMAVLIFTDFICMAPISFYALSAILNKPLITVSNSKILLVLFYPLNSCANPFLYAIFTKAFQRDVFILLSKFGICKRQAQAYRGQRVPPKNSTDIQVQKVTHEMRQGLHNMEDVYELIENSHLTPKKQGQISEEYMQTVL
Summary of the method: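 Cell line HEK293 with TSHR; density 800/well. Exposure 30 min RT. Readout HTRF cAMP (cAMP-d2/anti-cAMP-cryptate), 1 h RT before reading.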

[6] = qHTS assay to identify small molecule agonists of the hypoxia (HIF-1) signaling pathway - cell viability counter screen (AID 1224844; calls by dose curve; further: nearly all actives have a fitted effect of over 50% in size; further: potency means the concentration at half of the fitted maximal effect)
Summary of the method: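 Luminescent ATP content (CellTiter-Glo, 30 min, room temperature) served as the viability measure in HRE-bla ME-180 cells exposed to compounds for 17 hrs in low-serum medium (0.5% dialyzed FBS).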

[7] = qHTS assay to identify small molecule agonists of the estrogen related receptor signaling pathway with the pleiotropic PPARgamma coactivator (PGC) from Tox21 10K library (AID 1224842); further: nearly all actives have a fitted effect of over 15% in size
Summary of the method: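 PGC/ERR reporter cells (NTP line) were seeded 2,000 per well, rested 6 h at 37 C/5% CO2, then pin-dosed with compounds in DMSO for 18 h at 37 C; luciferase read by One-Glo luminescence after 30 min at room temperature.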

[8] = qHTS assay to identify small molecule antagonists of the estrogen related receptor signaling pathway with the pleiotropic PPARgamma coactivator (PGC) from Tox21 10K library (AID 1224841; call rule not given here; further: actives are mostly falling curves and most rising ones were filed inactive; nearly all actives have a fitted effect of over 50% in size; further: potency means the concentration at half of the fitted maximal effect; on activity, negative = inhibition: series mostly up to about 92 µM)
Summary of the method: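 Compound exposure ran 18 hours at 37 C in PGC/ERR cells (2,000/well) that had first rested 6 hours in a 37 C/5% CO2 incubator. Luciferase activity was then detected with One-Glo after a 30-minute room-temperature step.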

[9] = target: Nuclear receptor subfamily 1 group I member 3 (Homo sapiens) (UniProt Q14994); assay: qHTS assay to identify small molecule antagonists of the constitutive androstane receptor (CAR) signaling pathway (AID 1224838);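 further: HepG2 cells stably expressing hCAR with CYP2B6 luciferase reporter stimulated by CITCO; nearly all actives have a fitted effect of over 40% in size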
Chain of Nuclear receptor subfamily 1 group I member 3 (Homo sapiens) (Q14994 whole entry, looked up): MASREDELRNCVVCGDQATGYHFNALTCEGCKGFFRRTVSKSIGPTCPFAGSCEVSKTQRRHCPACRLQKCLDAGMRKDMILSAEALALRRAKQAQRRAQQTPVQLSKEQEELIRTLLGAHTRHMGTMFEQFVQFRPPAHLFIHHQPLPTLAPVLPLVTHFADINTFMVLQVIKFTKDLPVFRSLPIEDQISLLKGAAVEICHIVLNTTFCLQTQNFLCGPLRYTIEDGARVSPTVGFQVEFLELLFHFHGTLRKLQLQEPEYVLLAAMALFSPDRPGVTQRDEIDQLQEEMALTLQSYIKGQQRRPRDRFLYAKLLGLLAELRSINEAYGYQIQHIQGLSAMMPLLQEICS
Summary of the method: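 Quantitative HTS in double-stable HepG2-CYP2B6-hCAR cells. After 4 h plating, cells get compound (15 concentrations) and CITCO at 50 nM final, incubate 24 h at 37 C, then ONE-Glo luminescence is read.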

[10] = target: Nuclear receptor subfamily 1 group I member 3 (Homo sapiens) (UniProt Q14994); assay: qHTS assay to identify small molecule agonists of the constitutive androstane receptor (CAR) signaling pathway (AID 1224839);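 further: HepG2 cells stably carrying human CAR and a CYP2B6 luciferase reporter; series mostly up to about 92 µM; nearly all actives have a fitted effect of over 15% in size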
Summary of the method: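 Luminescence read-out (ONE-Glo, 30 min, room temperature) from double-stable HepG2-CYP2B6-hCAR cells exposed 24 h to 15-point compound series in presence of 0.75 uM PK11195 final.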
On the % scale 0 is the no-effect control and ±100 the full control effect.

O=C(O)c1ccco1
inactive: Potency [1] | Potency [2] | Potency [3] | Potency [4] | Potency [5] | Potency [6]

CN(C)CCN(Cc1ccccc1)c1ccccn1
inactive: Potency [1] | Potency [2] | Potency [3] | Potency [4] | Potency [5]

c1ccc(-c2ccccn2)nc1
inactive: Potency [1] | Potency [2] | Potency [3] | Potency [4] | Potency [7] | Potency [5] | Potency [6]

O=[N+]([O-])c1ccc(NCCO)c(OCCO)c1
active: Potency [2] 43.3 µM | Potency [3] 48.6 µM | Potency [4] 48.6 µM
inactive: Potency [1] | Potency [8] | Potency [7] | Potency [5] | Potency [6]

COCC(C)OC(C)=O (stereo unspecified)
inactive: Potency [1] | Potency [2] | Potency [3] | Potency [9] | Potency [4] | Potency [6]

CC(CSC(=O)c1ccccc1)C(=O)N1C[C@@H](Sc2ccccc2)C[C@H]1C(=O)O (stereo partly specified)
inactive: activity change, negative = inhibition [1] 0.3% [at 23.6 µM] | viability change, negative = cytotoxic [2] 5.15% [at 19 µM] | activity change, negative = cytotoxicity [3] 0% [at 19 µM] | viability change, negative = cytotoxic [4] 17.4% [at 19 µM] | activity, negative = inhibition [8] 1.67% [at 19 µM] | activation [7] 0.512% [at 19 µM] | activation [5] -0.691% [at 19 µM] | activity change, negative = cytotoxicity [6] -3.08% [at 15.8 µM]

Cc1[nH]c(C)c(Cl)c(=O)c1Cl
inactive: activity change, negative = inhibition [1] -1.3% [at 23.6 µM] | viability change, negative = cytotoxic [2] 3.99% [at 19 µM] | activity change, negative = cytotoxicity [3] 8.34% [at 19 µM] | viability change, negative = cytotoxic [4] 12.2% [at 19 µM] | activation [5] 2.76% [at 19 µM] | activity change, negative = cytotoxicity [6] 12.4% [at 15.8 µM]

CC(COCCO)OCCO (stereo unspecified)
inactive: Potency [1] | Potency [2] | Potency [3] | Potency [4] | Potency [8] | Potency [7] | Potency [5] | Potency [6]

COc1cc2nc(N3CCN(C(=O)C4COc5ccccc5O4)CC3)nc(N)c2cc1OC (stereo unspecified)
inactive: Potency [1] | Potency [2] | Potency [3] | Potency [9] | Potency [5] | Potency [6]

NC(N)=NCCC[C@H](N)C(=O)O
inactive: activity change, negative = inhibition [1] 0.418% [at 10.5 µM] | viability change, negative = cytotoxic [2] 0.813% [at 8.39 µM] | activity change, negative = cytotoxicity [3] -4.98% [at 8.39 µM] | viability change, negative = cytotoxic [4] -6.77% [at 8.39 µM] | activity, negative = inhibition [8] -5.77% [at 8.39 µM] | activation [7] -1.51% [at 8.39 µM] | activation [5] -0.151% [at 8.39 µM] | activity change, negative = cytotoxicity [6] -0.141% [at 6.97 µM]

C=C1C(=C/C=C2\CCC[C@]3(C)[C@@H]([C@H](C)/C=C/[C@@H](O)C4CC4)CC[C@@H]23)C[C@@H](O)C[C@@H]1O
active: Potency [8] 29.8 µM
inactive: Potency [1] | Potency [2] | Potency [3] | Potency [9] | Potency [7] | Potency [6]

c1ccc(C(O[C@H]2CCCN(CCc3ccc4c(c3)OCO4)C2)c2ccccc2)cc1
inactive: Potency [1] | Potency [2] | Potency [3] | Potency [4] | Potency [5] | Potency [6]

O=C(CS)Nc1ccccc1
inactive: Potency [1] | Potency [2] | Potency [3] | Potency [4] | Potency [5] | Potency [6]

CCOC(=O)C(=O)CCc1ccccc1
inactive: Potency [1] | Potency [2] | Potency [3] | Potency [9] | Potency [4] | Potency [6]

C=C(C)C(=O)OCCOCC
inactive: Potency [1] | Potency [2] | Potency [3] | Potency [9] | Potency [4] | Potency [6]

C/C=C/C=C/CO
inactive: Potency [1] | Potency [2] | Potency [3] | Potency [4] | Potency [5] | Potency [6]

C[N+](C)(C)CCOC(=O)CCC(=O)OCC[N+](C)(C)C
inactive: Potency [1] | Potency [2] | Potency [3] | Potency [4] | Potency [5] | Potency [6]

N=c1ccn2c(n1)O[C@H]1[C@H](O)[C@@H](CO)O[C@H]12
inactive: Potency [1] | Potency [2] | Potency [3] | Potency [4] | Potency [8] | Potency [7] | Potency [5] | Potency [6]

C=C(C)C(=O)OCC
inactive: Potency [1] | Potency [2] | Potency [3] | Potency [4] | Potency [8] | Potency [7] | Potency [5] | Potency [6]

C1CCCNCCC1
inactive: Potency [1] | Potency [2] | Potency [3] | Potency [4] | Potency [7] | Potency [5] | Potency [6]
active: Potency [8] 4.32 µM

CCC(C)c1cc(C(C)(C)C)c(O)c(C(C)(C)C)c1 (stereo unspecified)
inactive: Potency [1] | Potency [2] | Potency [3] | Potency [4] | Potency [5] | Potency [6]

C[N+]1(CC2COC(c3ccccc3)(C3CCCCC3)O2)CCCCC1 (stereo unspecified)
inactive: Potency [1] | Potency [2] | Potency [3] | Potency [4] | Potency [7] | Potency [5] | Potency [6]

CCN(CC)CCNc1ccc(CNC=O)c2sc3ccc(OC)cc3c(=O)c12
active: Potency [2] 8.63 µM | Potency [3] 8.63 µM | Potency [4] 6.11 µM | Potency [6] 24.5 µM
inactive: Potency [1] | Potency [8] | Potency [5]

Nc1ccc(N)c2c1C(=O)c1ccccc1C2=O
inactive: Potency [10] | Potency [7] | Potency [6]
active: Potency [1] 17.8 µM | Potency [2] 17.2 µM | Potency [3] 15.4 µM | Potency [4] 19.3 µM | Potency [8] 24.3 µM

NS(=O)(=O)c1ccc(N2CCCCS2(=O)=O)cc1
inactive: Potency [1] | Potency [2] | Potency [3] | Potency [10] | Potency [4] | Potency [8] | Potency [7] | Potency [5] | Potency [6]

CCCCC
inactive: Potency [1] | Potency [2] | Potency [3] | Potency [4] | Potency [5] | Potency [6]

CCOc1ccc(N=Nc2ccc(/C=C/c3ccc(N=Nc4ccc(OCC)cc4)cc3S(=O)(=O)O)c(S(=O)(=O)O)c2)cc1
active: Potency [2] 24 µM | Potency [3] 21.4 µM | Potency [4] 47.8 µM
inactive: Potency [1] | Potency [5] | Potency [6]

NC(=O)C(c1ccccc1)(c1ccccc1)[C@@H]1CCN(CCc2ccc3c(c2)CCO3)C1
inactive: Potency [1] | Potency [2] | Potency [3] | Potency [4] | Potency [7] | Potency [5] | Potency [6]
